LmPK inhibitor: qHTS Assay for Inhibitors of Leishmania Mexicana Pyruvate Kinase (LmPK). Q27686. Potency, µM (doses to about 57.5 µM), for inactives: top-dose activity change, negative = inhibition, usual class: inhibitors. actives 0.37% (n = 290,000). purified LmPK, Kinase-Glo ATP luminescence, 1 h; further: potency means the concentration at half of the fitted maximal effect; on the % scale 0 is the no-effect control and ±100 the full control effect
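ATP generated from ADP (0.1 mM) and PEP (0.5 mM) by 0.1 nM LmPK over 1 h at room temperature (pH 7.2 imidazole buffer) was detected by coupled luciferase luminescence. Values were normalized to uninhibited and no-enzyme wells.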
Shiga inhibitor: A qHTS for Small Molecule Inhibitors of Shiga Toxin. Vero cells, Shiga toxin protein synthesis inhibition reporter. inhibition, % at 38.7 µM. actives 9.2% (n = 290,000). AID 2315, 2010; in the data active means inhibition mostly above about 28%, no sharp cut-off; inactive means mostly below about 43%; further: 0% is about no effect
Giardia FBPA inh: qHTS Assay for Inhibitors of Fructose-1,6-bisphosphate Aldolase from Giardia Lamblia; purified Giardia FBPA; Potency, µM (top dose mostly 59.6 µM), for inactives: at the highest dose activity, negative = inhibition, actives largely listed as inhibitors; actives 0.71% (n = 290,000); AID 2451, 2010; further: potency means the concentration at half of the fitted maximal effect; on the % scale 0 is the no-effect control and ±100 the full control effect; nearly all actives have a fitted effect of over 55% in size
Target sequence (A8B2U2 whole entry, looked up): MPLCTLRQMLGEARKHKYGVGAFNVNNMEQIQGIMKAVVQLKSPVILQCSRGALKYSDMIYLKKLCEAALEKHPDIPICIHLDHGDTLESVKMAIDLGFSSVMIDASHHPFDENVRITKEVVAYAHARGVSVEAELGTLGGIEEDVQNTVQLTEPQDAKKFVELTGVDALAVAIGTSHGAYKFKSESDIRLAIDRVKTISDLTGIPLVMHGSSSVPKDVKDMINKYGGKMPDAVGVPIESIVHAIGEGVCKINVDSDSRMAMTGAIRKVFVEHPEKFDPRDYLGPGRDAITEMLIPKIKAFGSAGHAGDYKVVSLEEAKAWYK
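40 nM FBPA preincubated 10 min at RT with compound (up to 57.5 uM final), then substrate plus GAPDH/TPI/NAD/arsenate coupling and diaphorase/resazurin added. Fluorescence read after 20 min at RT, 525/598 nm.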
NS1 inh: qHTS Assay for Inhibitors of Influenza NS1 Protein Function | Potency, µM (highest dose often 46.1 µM), without a hit: at the top dose activity, positive = more growth | actives 0.4% (n = 270,000) | AID 2326, 2010; calls by dose curve; further: potency means the concentration at half of the fitted maximal effect; actives are rising curves; nearly all actives have a fitted effect of over 50% in size
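In this qHTS, NS1 from influenza A is expressed in budding yeast, where it slows growth. Cells are switched from glucose to 2% galactose medium (pH 6.0, -URA), treated with compound, and growth recovery is read at OD600.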
Cycloheximide cs: Cycloheximide Counterscreen for Small Molecule Inhibitors of Shiga Toxin; max response, %; cell reporter, cycloheximide protein synthesis inhibition counterscreen; AID 2314, 2010; actives 12% (n = 300,000); in the data active means max response mostly above about 13%, no sharp cut-off; inactive means mostly below about 14%; further: read at 38.3 µM for the half of the compounds with a filed dose; 0% is about no effect
The depositor's hits bear a star; ? = inconclusive; . = not tested or not shown; [ ] = another dose, or the depositor's remark. Compounds with a hit are over-represented: about 14% of the library has one in this group of screens. Unless noted, the call rests on the fitted dose curve; in most records, active means well fitted curve in the direction sought with a large enough effect; inconclusive means small, poorly fitted or top-dose-only effect, or another doubt; inactive means no such curve, though single readings can be large; an effect the other way counts as inactive or inconclusive.

SMILES | LmPK inhibitor | Shiga inhibitor | Giardia FBPA inh | NS1 inh | Cycloheximide cs
COc1ccc(NS(=O)(=O)c2ccc(OCC(=O)N3CCOCC3)cc2)cc1Cl | 3% | -17 | . | -1% | -3
CC(C)(C)c1ccc(C(=O)Nc2cccc(C(=O)N3CCOCC3)c2)cc1 | -4% | 57* | -17% | -9% | 45*
CC(/C=C/c1ccccc1)=N/NC(=O)c1cnccn1 | 2% | 32* | -6% | 10% | 27*
CNC(=O)Nc1ccccc1F | 1% | -21 | 4% | 3% | -5
O=C(Oc1ccc(OC(=O)N2CCOCC2)cc1)c1ccccc1 | -16% | 14 | -2% | 2% | 12*
CCN(C(=O)COC(=O)CN(C)S(=O)(=O)c1ccc(NC(C)=O)cc1)C1CCS(=O)(=O)C1 (centres undefined) | -5% | 4 | -2% | 1% | -2
O=C(Nc1ccc(Cl)cc1)/C(=C/c1ccc([N+](=O)[O-])cc1)c1nc2ccccc2s1 | -5% | 115* | 0% | -4% | 56*
O=C(NC1=NN(c2ccccc2)CC1)Nc1ccccc1F | 2% | 37* | -8% | -34% | 35*
COc1ccccc1CNS(=O)(=O)c1ccc(-n2cnnn2)c(OC)c1 | 9% | -3 | 2% | 6% | -6
C/C(=N\NC(=O)c1nn(C)c(C)c1Br)c1cccc(NC(=O)c2ccoc2C)c1 | -2% | 24* | 3% | 8% | 46*
C=Cn1c(C(=O)O)ccc1-c1ccc(CC)cc1 | -1% | 35 | ? | -127% | 42*
O=C(/C=C/c1ccc(Br)cc1)NC(=O)c1ccccc1O | -6% | 46 | 0% | 2% | 32*
O=C(OCC(=O)N1CCOCC1)c1ccccc1Cc1ccccc1 | ? | 60* | 0% | -8% | 39*
O=C(OCC(=O)N1CCOCC1)c1ccccc1SCC(=O)N1CCCC1 | -2% | -9 | 3% | 4% | -3
COc1ccc(Cl)cc1N(CC(=O)Nc1ccc2c(c1)OCCO2)S(C)(=O)=O | -1% | 57 | 4% | -18% | 15*
O=C(Oc1ccc2ccc(OC(=O)N3CCOCC3)cc2c1)N1CCOCC1 | -15% | 23 | 2% | -1% | 11*
COC(=O)NC(CCc1ccccc1)C(C(C)=O)C(=O)OC (centres undefined) | . | . | 1% | . | .
CC(C)(C)c1ccc(OC(=O)N2CCOCC2)cc1 | 1% | 69* | . | 1% | 45*
O=C(Oc1ccccc1)N1CCOCC1 | -7% | -11 | 12% | 4% | -3
CC(=O)N1CC(C)Oc2ccc(S(=O)(=O)NC(CC(=O)O)c3ccccc3)cc21 (centres undefined) | -3% | -6 | 13% | 3% | 2
CS(=O)(=O)c1ccc2nc(NC(=O)Nc3ccc(Cl)c(Cl)c3)sc2c1 | 4% | 12 | -4% | ? | -2
CC1CCCCN1Cc1c(O)ccc2c(=O)c(-c3nc4ccccc4s3)c(N)oc12 (centres undefined) | -1% | 63* | 15% | -8% | 40*
CCC(C(=O)NC1CCCCC1)n1c(SCc2cccc(C)c2)nc2ccncc21 (centres undefined) | -7% | 21 | 9% | 25% | 26*
Cc1ccc(C(=O)Nc2cccc(C(=O)O)c2)cc1S(=O)(=O)N1CCOCC1 | -11% | 39 | -3% | 9% | 24*
CS(=O)(=O)c1ccc2nc(NC(=O)c3ccccc3)sc2c1 | -25% | 39* | -16% | 2% | 28*
SMILES | LmPK inhibitor | Shiga inhibitor | Giardia FBPA inh | NS1 inh | Cycloheximide cs
CO[C@H]1COC(=O)[C@H](C)NC(=O)C/C=C\[C@@H](C)[C@H](OC)COC(=O)[C@@H](OCc2ccccc2)/C=C\[C@@H]1C | . | . | 0%[12.9 µM] | . | .
Cc1ccc(C(=O)Nc2cccnc2)cc1S(=O)(=O)N1CCCC1 | 2% | 31 | . | 5% | 20*
Cc1ccsc1C(=O)OCC(=O)N1CCOCC1 | -11% | 73* | 2% | 0% | 35*
COc1ccc(C(=O)Nc2cccc(/C(C)=N\NC(=O)c3ccoc3C)c2)cc1OC | -1% | 60* | -10% | -15% | 45*
CC1=NN(c2cccc(C(=O)O)c2)C(=O)/C1=C\C=C\c1ccco1 | -3% | 126* | -28% | 8% | 86*
COc1cccc(NC(=O)CCc2c(C)nc3nc(CNC(=O)c4cccc(F)c4)nn3c2C)c1 | 10% | 2 | . | 8% | 2
CCC(C(=O)Nc1ccc2c(c1)OCCO2)n1nnc2ccccc2c1=O (centres undefined) | 5% | 66* | . | -3% | 59*
COc1ccccc1N(CC(=O)Nc1ccc2c(c1)OCCO2)S(C)(=O)=O | 4% | 10 | 0% | 2% | -1
Cc1nc(N2CCOCC2)c2nc(-c3ccccc3)n(CCN(C)C)c2n1 | . | . | 6% | . | .
C=C(C)CSc1nc2sc3c(c2c(=O)n1-c1ccc(OC)cc1)CCN(C)C3 | 0% | 5 | -10% | 1% | -3
O=C(Nc1ccccc1F)Nc1ccccc1N1CCCCC1 | 0% | 11 | -6% | -50% | 10.0*
C=CCNc1nc(Nc2ccc([N+](=O)[O-])cc2)nc(N2CCCC2)n1 | 5% | -11 | -12% | . | 26*
Cc1cccc(NC(=O)CCS(=O)(=O)c2cccc3nonc23)c1C | 0% | -6 | 4% | -15% | -7
CC(/C=C/c1ccccc1)=N\NC(=O)c1cc(C)[nH]n1 | 2% | 33 | -12% | . | 36*
COCCCn1cnc2c(c1=O)c1nc3ccccc3nc1n2-c1ccccc1 | 5% | -19 | -9% | -10% | 7
Cc1ccc(S(=O)(=O)Nc2ccccc2N2CCOCC2)cc1 | -3% | 8 | . | -7% | -5
O=C(N/N=C/C=C/c1ccccc1)c1cnccn1 | -2% | 30 | 0% | 0% | 13*
O=C(COC(=O)C1C2CC3OC(=O)C1C3C2)Nc1cccc(C(F)(F)F)c1 (centres undefined) | 14% | 15 | 2% | 5% | 26
CC(=O)c1cccc(NC(=O)c2ccc(C)c(S(=O)(=O)N3CCOCC3)c2)c1 | -1% | 2 | 6% | -19% | 1
NS(=O)(=O)c1ccc(NC(=O)CSc2cn[nH]n2)cc1 | -3% | -15 | -6% | 6% | -2
CCC1=C2CC[C@H]3C(=O)NC(=O)[C@H]3[C@H]2[C@@]2(C)C(=NCCOC)OC(=O)N2C1=O | . | . | 3% | . | .
CS(=O)(=O)N(CC(=O)Nc1ccccc1C(=O)NCCc1ccccc1)c1ccc2c(c1)OCCO2 | 3% | 80 | -5% | 4% | 35*
O=C(C#Cc1ccccc1)Nc1ccccc1F | ? | 59 | 7% | -39% | 34*
COc1ccc(OC)c(S(=O)(=O)NC2CCCCNC2=O)c1 (centres undefined) | -4% | -7 | 2% | 4% | -5
Cc1cc(SCCOc2ccccc2)nc(N)n1 | 3% | 80* | -4% | -75% | 28*
COc1cccc(Cn2c(=O)c(-c3ccccc3)nc3cncnc32)c1 | . | . | 0% | . | .
Cc1n[nH]c(C)c1S(=O)(=O)N(CC(=O)Nc1ccc2c(c1)OCCO2)c1ccc(C(C)C)cc1 | 8% | 10 | -4% | -54% | 26*
COc1ccc(C)cc1N(CC(=O)Nc1ccc2c(c1)OCCO2)S(C)(=O)=O | 1% | -4 | 4% | 0% | -2
COc1cccc(-c2nc(COc3ccc(Cl)cc3Cl)no2)c1 | -1% | 14 | -10% | 0% | 14*
